# Screening results deposited in PubChem BioAssay by National Center for Advancing Translational Sciences (NCATS).
# ALDH1A1 inh – inhibitors of human aldehyde dehydrogenase 1A1. Purified ALDH1A1, NADH fluorescence, propionaldehyde substrate. Potency, µM (top dose mostly 75.3 µM), without a hit: at the top dose activity, negative = inhibition, usual class: inhibitors. 220,000 compounds, 7.3% hits; active means well fitted inhibition curve with a large enough effect, not every such curve was filed as active; inconclusive means small, poorly fitted or top-dose-only effect, or another doubt; inactive means no such curve, though single readings can be large or run the other way;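 further: potency means the concentration at half of the fitted maximal effect; plate controls were no enzyme wells and a reference inhibitor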
# aGal spleen mod – inhibitors or activators of human alpha-galactosidase in spleen homogenate. P06280. human spleen homogenate, 4MU-alpha-Gal fluorescence, 40 min. Potency, µM (titrated, usually from 80 µM), for the others: at the highest dose activity change, negative = inhibition, hits mostly inhibitors. 240,000 compounds, 0.008% hits. AID 2107;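 further: potency means the concentration at half of the fitted maximal effect; 0% = enzyme with vehicle and -100% = no enzyme basal signal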
#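 qHTS titration in buffer at pH 5.0. Alpha-galactosidase activity in spleen homogenate was measured via 4-methylumbelliferone release from 1 mM fluorogenic substrate after 40 min at 37C and a pH 10 stop. AC50 came from Hill fits of control-normalized data.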
# HPGD inh – blocks human HPGD enzyme activity | purified HPGD, NADH fluorescence kinetic, PGE2 substrate | P15428 | 150,000 compounds, 4.3% hits | AID 894 | Potency, µM, without a hit: at the highest dose activity change, negative = inhibition, actives largely listed as inhibitors; active means well fitted inhibition curve with a large enough effect, not every such curve was filed as active; inconclusive means small, poorly fitted or top-dose-only effect, or another doubt; inactive means no such curve, though single readings can be large or run the other way; further: potency means the concentration at half of the fitted maximal effect
#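 20 nM HPGD preincubated 15 min at room temperature with compound in 50 mM Tris-HCl pH 8, 0.01% Tween 20. Started with 1 mM NAD+ and 30 uM prostaglandin E2; NADH fluorescence (360/450 nm) read 5 times over 30-s intervals, last minus first.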
# 12-hLO inh – 12-hLO (ALOX12) enzyme inhibition | P18054 | 150,000 compounds, 0.12% hits | Potency, µM (top dose mostly 57.1 µM), without a hit: at the highest dose activity change, negative = inhibition, most hits filed as inhibitors | purified 12-hLO, xylenol orange hydroperoxide absorbance; further: potency means the concentration at half of the fitted maximal effect; nearly all actives have a fitted effect of over 55% in size
#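 Hydroperoxide output read as Fe(III)-xylenol orange absorbance, 573-to-405 nm ratio, after 30 min reaction with 40 uM arachidonic acid. Enzyme: 150 nM purified human 12hLO, 15 min compound preincubation; 25 mM Hepes pH 7.0, room temperature.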
# PNC assembly inh – blocks assembly of the perinucleolar compartment | PC3M PTB-GFP, PNC prevalence imaging, 16 h; hits give low values | activity change (PNC), negative = inhibition, % at 10 µM | 140,000 compounds, 3.1% hits;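 active means readout at or below -70, meaning at least 70% loss of cells showing the perinucleolar compartment, a nuclear body marking cancer cells; inconclusive means readout between -30 and a set limit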;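 further: plate controls were DMSO wells for no effect and camptothecin positive control wells for full effect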
#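 Read-out is percentage of cells bearing a perinucleolar compartment, from automated 20x imaging of fixed, Hoechst-stained PC3M PTB-GFP cells. Cells were seeded 4 h, then exposed 16 h to compound (23 nl of library stock) in duplicate plates.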
# GLA inh pH 4.5 – inhibitors of human alpha-galactosidase A at pH 4.5; P06280; activity change, negative = inhibition, % at 105 µM; purified enzyme, 4-MU-alpha-Gal fluorescence, pH 4.5; 230,000 tested, under 10 active;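 further: 0% = full activity with enzyme and -100% = basal without enzyme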
# Target sequence (P06280 whole entry, looked up): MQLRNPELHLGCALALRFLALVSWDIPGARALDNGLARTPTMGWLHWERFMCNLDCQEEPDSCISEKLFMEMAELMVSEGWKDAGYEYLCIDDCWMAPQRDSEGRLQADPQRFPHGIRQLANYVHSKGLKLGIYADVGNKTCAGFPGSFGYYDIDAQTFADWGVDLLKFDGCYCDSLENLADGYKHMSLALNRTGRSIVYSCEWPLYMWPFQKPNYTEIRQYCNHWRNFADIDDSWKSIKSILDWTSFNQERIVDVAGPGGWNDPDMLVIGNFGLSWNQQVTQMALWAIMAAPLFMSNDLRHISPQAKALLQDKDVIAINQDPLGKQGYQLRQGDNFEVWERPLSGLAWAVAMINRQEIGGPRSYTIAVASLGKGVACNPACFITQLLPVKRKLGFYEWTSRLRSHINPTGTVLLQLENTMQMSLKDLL
# * = called active by the depositor; ? = inconclusive; / = no result given; [ ] = another dose, or the depositor's remark. Hits are enriched below; roughly 10% of the tested compounds scored in any of these assays. Unless noted, the call rests on the fitted dose curve; in most records, active means well fitted curve in the direction sought with a large enough effect; inconclusive means small, poorly fitted or top-dose-only effect, or another doubt; inactive means no such curve, though single readings can be large; an effect the other way counts as inactive or inconclusive. Unless noted, on the % scale 0 is the no-effect control and ±100 the full control effect.
SMILES,ALDH1A1 inh,aGal spleen mod,HPGD inh,12-hLO inh,PNC assembly inh,GLA inh pH 4.5
CC(C)C(Nc1ccc(S(=O)(=O)N2CCOCC2)cc1[N+](=O)[O-])C(=O)O (stereo not drawn),1.26µM*,-5.7%,/,/,/,-3.8
CC1CCN(C(=O)c2ccc(-n3cnnn3)cc2)CC1,?,-1.2%,17.8µM*,-3.1%,0.8,-10.1
COc1ccc(C(C)=O)cc1CSc1nnc(-c2ccc(Cl)cc2)n1-c1ccccc1,10µM*,15.7%,-22.6%,-11.8%,-11.7,-8.7
COCCNC(=O)c1sc2ncn(CC(=O)N3CCCCC3)c(=O)c2c1C,3.8%,1.5%,-21.0%,-5.5%,-14.6,-6.7
CCN(CC)CCNC(=O)c1ccc2c(=O)n(C3CCCC3)c(=S)[nH]c2c1,?,3.0%,-16.1%,-22.6%,?,1.5
COc1ccccc1-n1c(C)cc(C=O)c1C,14.1µM*,-2.5%,-6.5%,3.1%,2.0,10.6
O=C(NC(=S)NNC(=O)c1cnccn1)c1ccc(Cl)cc1,/,-10.9%,/,/,/,1.7
COc1ccc(CC(=O)c2c(O)cc(O)cc2O)cc1OC,-6.1%,-4.9%,31.6µM*,-4.1%,15.9,/
O=C1C(Cl)=C(N2CCN(c3ccccc3[N+](=O)[O-])CC2)C(=O)c2ccccc21,7.08µM*,-6.2%,-20.7%,4.3%,?,-1.9
C/C(=C\C(=O)OCCCCCCCCC(=O)O)C[C@@H]1OCC(C[C@H]2O[C@H]2[C@@H](C)[C@H](C)O)[C@@H](O)[C@H]1O (stereo partly drawn),/,22.0%,/,/,/,/
C=C/C(C)=C/[C@]1(C)SC(=O)C(C)=C1O,/,/,/,-4.4%,/,/
COCc1cc(C)nc(OCC(=O)N/N=C/c2ccco2)c1C#N,?,-19.4%,?,-3.8%,?,1.1
Oc1ccc(Br)cc1C=Nc1ccc(Cl)cc1,7.0%,3.7%,/,/,/,6.6
O=c1[nH]c(/C(Cl)=C/c2cccc(F)c2)nc2cc(C(F)(F)F)ccc12,-9.8%,7.6%,/,/,/,-8.5
Cc1cccc(/N=C/c2nc(-c3ccccc3Br)oc2O)n1,3.55µM*,2.4%,/,/,/,-22.7
CN(NC(=S)Nc1ccc(OC(F)F)cc1)C(=S)Nc1ccc(OC(F)F)cc1,22.1%,6.4%,17.8µM*,-4.5%,-0.7,4.2
N=C1Sc2ccccc2C2=NCCCN12,10µM*,-10.0%,2.24µM*,?,/,0.1
CCOc1cc(CNc2ccc3c(c2)CCC3)ccc1O,?,5.7%,-7.4%,-2.9%,-12.9,2.4
CCCn1nnc(NC(=O)C(C)Oc2ccc(Cl)cc2Cl)n1 (stereo not drawn),?,5.4%,-19.6%,-7.0%,26.3,-11.7
CC(C)c1ccc(C2C3CSCC=C3C(C#N)=C(N)C2(C#N)C#N)cc1 (stereo not drawn),15.8µM*,7.2%,?,-12.6%,11.8,-0.1
COc1ccc(C(CNC(=O)c2cncc(Br)c2)N(C)C)cc1 (stereo not drawn),-7.3%,-1.1%,/,/,/,5.4
CO/N=C\Cc1oc(=O)c(NC(=O)c2ccccc2)cc1C(=O)OC,22.4µM*,2.5%,-11.0%,-9.2%,-6.9,-11.5
Cc1nn(-c2cccc(Cl)c2)c(Cl)c1/C=N/NC(=O)c1cccnc1,-1.1%,-1.8%,-1.9%,-2.3%,-86.5*,1.9
Cc1c(C(=O)N2CCCCC2)sc(NC(=O)c2ccco2)c1C#N,-9.9%,-4.0%,15.8µM*,5.9%,52.5,0.6
COc1cccc(Nc2ncc3nc(C)c(=O)n(C[C@H]4CCCO4)c3n2)c1,12.5%,-25.2%,/,/,/,/
CCCCCCCC/C=C\CCCCCCCCCCCC(=O)O,/,3.7%,/,/,/,/
COc1ccc(/C=N/O)cc1COc1ccc(NC(C)=O)cc1,2.5%,8.7%,25.1µM*,15.7%,17.6,4.8
